Growth inhibition data for 20 molecules are collected here from PubChem BioAssay (NCI).

Structures are written as SMILES. The panel holds about 79,000 compounds, 15% with a hit somewhere; the sample as a whole holds those more often. Values without a mark were called inactive. Active and inactive are the calls of the source. No stated cut-off is given here; in the data, active means growth inhibition above about 70%; inactive means the rest.

Assay [1] is described as follows: NCI Yeast Anticancer Drug Screen. Data for the rad50 strain (AID 155).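 Further: 0% = growth of vehicle-only cultures of the same strain.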 The settings on record: S. cerevisiae rad50 strain growth inhibition, stronger effect = higher value; at 50.0 µM unless noted. The gist of the method: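 Inhibition values express reduced yeast growth in compound-treated cultures relative to vehicle-treated controls.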
The nature of assay [2]: NCI Yeast Anticancer Drug Screen. Data for the mec2-1 strain (AID 157). The following applies: S. cerevisiae mec2-1 strain, stronger effect = higher value; at 50.0 µM unless noted. The essentials: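 Readout is yeast growth inhibition, normalised to vehicle-treated controls, in the mec2-1 strain exposed to compound.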
A short description of assay [3]: NCI Yeast Anticancer Drug Screen. Data for the sgs1 mgt1 strain (AID 161).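 Further: 0% = growth of cultures given vehicle only.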 The settings on record: S. cerevisiae sgs1 mgt1 strain, stronger effect = higher value; at 50.0 µM unless noted. The essentials: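 Percent growth inhibition was derived by comparing compound-exposed mutant yeast with vehicle-exposed cultures. The strain carries alterations in DNA damage repair.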
A short description of assay [4]: NCI Yeast Anticancer Drug Screen. Data for the cln2 rad14 strain (AID 165).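 Further: 0% = growth equal to vehicle treated cultures.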 The following applies: S. cerevisiae cln2 rad14 strain, stronger effect = higher value; at 50.0 µM unless noted. The gist of the method:
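Relative to vehicle controls, growth inhibition of compound-treated cln2 rad14 yeast was recorded.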

Assay [5] is described as follows: NCI Yeast Anticancer Drug Screen. Data for the bub3 strain (AID 167). The following applies: S. cerevisiae bub3 mutant strain, stronger effect = higher value; at 50.0 µM unless noted. The essentials: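 Steps: expose the mutant yeast strain to compound; grow alongside vehicle-treated cultures; measure growth; express inhibition against the vehicle cultures.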
A short description of assay [6]: NCI Yeast Anticancer Drug Screen. Data for the mlh1 rad18 strain (AID 175). The following applies: S. cerevisiae mlh1 rad18 strain growth inhibition, stronger effect = higher value; at 50.0 µM unless noted. The essentials:
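Test agents were incubated with a yeast strain of defined genotype (DNA damage repair defect). Inhibition of growth was derived by comparison with vehicle-exposed cultures.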

In the case of `COC(=O)[C@]1(c2ccc(N(C)C)cc2OC)C[C@@H]2CCCN(CCc3c1[nH]c1ccccc31)C2`, the growth inhibition in assay [1] was -5.8%; in assay [2] it was -4.35%; in assay [3], -11.5%; in assay [4], 18.4%; in assay [5], -0.65%; in assay [6], 21.6%.

As to `CCOC(=O)C(=CNc1ccc(OC)cc1[N+](=O)[O-])C(=O)OCC`, the growth inhibition in assay [1] is 11.7%; in assay [2] it was 7.85%; in assay [3], 11.6%; in assay [4], 0.3%; in assay [5] it was 11.3%; in assay [6], 15.1%.

`CCN1c2ccccc2CC(CCCN(C)C)(C(N)=O)c2ccccc21` (stereo not given): the growth inhibition in assay [1] was 3.8%; in assay [2], 12.3%; in assay [3], 18.2%; in assay [4] it was 9.45%; in assay [5], -1.85%; in assay [6], -8.25%.

On to `O=C(O)C1C2CCCC21` (stereo not given), for which the growth inhibition is -10.8% in assay [1]; 30.2% in assay [2]; -4.75% in assay [3]; 25.9% in assay [4]; 2% in assay [5]; 0.8% in assay [6].

Consider `Nc1cc(S(=O)(=O)O)c(O)c2c1C(=O)c1c(O)c(S(=O)(=O)O)cc(N)c1C2=O`, for which the growth inhibition was -17.6% in assay [1]; -1.75% in assay [2]; -2.55% in assay [3]; -12.8% in assay [4]; -9.35% in assay [5]; -18% in assay [6].

On to `COc1ccc(-c2sc(/N=C/c3ccc(N(C)CCC#N)cc3)c(C#N)c2C)cc1OC`, for which the growth inhibition was 4% in assay [1]; -1.05% in assay [2]; 28.1% in assay [3]; 16.4% in assay [4]; 18.3% in assay [5]; 15.3% in assay [6].

For `CCCNCCC`, the growth inhibition in assay [1] is 2.1%; in assay [2], -5.4%; in assay [3], 14.5%; in assay [4], -12.4%; in assay [5], 4.2%; in assay [6], 1.65%.

`Cc1ccc2c(N=Nc3ccc(C(=N)N)cc3)ccc(O)c2n1`: the growth inhibition in assay [1] was 99.3% (active); in assay [2], 99.4% (active); in assay [3] it was 99.5% (active); in assay [4], 98.2% (active); in assay [5] it was 99.2% (active); in assay [6] it was 99.2% (active).

As to `O=C1NC(=S)S/C1=C/C=C/c1ccccc1`, the growth inhibition in assay [1] was -21.4%; in assay [2], 3.8%; in assay [3], 7.7%; in assay [4] it was 15.9%; in assay [5], -5.2%; in assay [6] it was 25.9%.

Regarding `CC(C)CCCC(C)C1CCC2C3CC(C(=O)O)C(C)(CCC(=O)O)C3CCC12C` (stereo not given), the growth inhibition in assay [1] is 44%; in assay [2], 36%; in assay [3], 43.9%; in assay [4], 30%; in assay [5], 4%; in assay [6], 41.7%.

For the molecule `COc1ccc(C2S/C(=C\c3ccc([N+](=O)[O-])cc3)C(=O)N2NC(=O)Cc2ccccc2)cc1` (stereo not given), the growth inhibition in assay [1] is 17.9%; in assay [2] it was -7.95%; in assay [3] it was 2.9%; in assay [4] it was -23.8%; in assay [5] it was 11.4%; in assay [6], 8.65%.

With `COC(=O)C(C)(N=Cc1ccccc1)c1ccccc1` (stereo not given), the growth inhibition in assay [1] is -34.2%; in assay [2], -30.9%; in assay [3] it was 6.7%; in assay [4] it was 17.4%; in assay [5], -9.75%; in assay [6], 0.6%.

On to `CC(COc1ccc(C(C)(C)C)cc1)OC=O` (stereo not given), for which the growth inhibition in assay [1] was 14.2%; in assay [2] it was 3.2%; in assay [3] it was 19.4%; in assay [4] it was -12.9%; in assay [5] it was 16.1%; in assay [6], -6.4%.

For the molecule `FC(F)(F)c1ccc(C2=CCCCC2)cc1`, the growth inhibition is 24.1% in assay [1]; 6.45% in assay [2]; 4.45% in assay [3]; 24.5% in assay [4]; -18.6% in assay [5]; 13.2% in assay [6].

Regarding `CC[N+](CC)(CC)Cc1cn(S(=O)(=O)c2ccccc2)c2ccccc12`, the growth inhibition is 4.3% in assay [1]; -0.7% in assay [2]; -0.95% in assay [3]; -64.7% in assay [4]; -0.7% in assay [5]; 5.95% in assay [6].

In the case of `CC1=C2CN(C(=O)OCC(C)C)CCC2C2=C(C(=O)c3ccccc3C2=O)C1C` (stereo not given), the growth inhibition in assay [1] was 1.4%; in assay [2] it was -3.75%; in assay [3], 39.6%; in assay [4], 14.6%; in assay [5], -12.2%; in assay [6] it was 44.5%.

As to `c1ccc(-c2cnoc2-c2ccccc2)cc1`, the growth inhibition in assay [1] was 14%; in assay [2], 17.6%; in assay [3] it was 7.15%; in assay [4], -19.8%; in assay [5], -18.7%; in assay [6], 8.3%.

As for `c1ccc(NN(Cc2cnccn2)c2ccccc2)cc1`, the growth inhibition was 9.75% in assay [1]; -2.65% in assay [2]; -24.9% in assay [3]; -29.9% in assay [4]; -56.5% in assay [5]; -12% in assay [6].

As for `CC(C)(C)OC(=O)C(=[N+]=[N-])C(=O)OC(C)(C)C`, the growth inhibition is 8.75% in assay [1]; 1.5% in assay [2]; 2.3% in assay [3]; -28.5% in assay [4]; -7.15% in assay [5]; 17.7% in assay [6].

Turning to `O=Nc1c(O)c2ccccc2[nH]c1=O`, the growth inhibition is 15.6% in assay [1]; 33.6% in assay [2]; 34.6% in assay [3]; 24.9% in assay [4]; 57.5% in assay [5]; 30.4% in assay [6].
